Drawing on PubChem BioAssay (Tox21), this text covers Potency for 40 molecules.

Values joined by “and” are separate entries in the source; they are usually repeats but may differ in a detail not shown here. Equal values may be shown once. Results filed as inconclusive are left out. A call without a number means that no potency is given here. Active and inactive are the calls of the source. Calls follow the shape of the full dose curve.
Potency is read from the fitted curve at half-maximal effect.

The assay is described as follows: qHTS assay for small molecule agonists of the p53 signaling pathway (AID 651631). Also: nearly all actives have a fitted effect of over 15% in size. Particulars: HCT-116 p53RE-bla reporter, beta-lactamase FRET ratio, 16 h; series mostly up to 73.3 µM. An excerpt: U.S. Tox21 Program National Center for Advancing Translational Sciences [NCATS] NIH Chemical Genomics Center [NCGC] U.S. Environmental Protection Agency [EPA] National Institutes of Environmental Health Sciences [NIEHS] National Toxicology Program [NTP] U.S. Food and Drug Administration [FDA] Tox21 Assay Overview: p53, a tumor suppressor protein, is activated following cellular insult, including DNA damage and other cellular stresses. The activation of p53 regulates cell fate by inducing DNA repair, cell cycle arrest, apoptosis, or cellular senescence. The activation of p53, therefore, is a good indicator of DNA damage and other cellular stresses. The CellSensor p53RE-bla HCT-116 cell line (Invitrogen) contains a stably integrated beta-lactamase reporter gene under control of the p53 response elements. The activation of the reporter gene under culture conditions can be detected by fluorescence intensity. This cell line was used to screen the Tox21 compound library in a 1536-well plate format and to identify agonists that activate the p53 signaling pathway.
Tox21 Assay Protocol Summary: The p53RE-bla cells were dispensed at 4,000 cells/5 ul/well in 1536-well black wall/clear bottom plates using a Multidrop dispenser. After the assay plates were incubated at a 37 C/5% CO2 incubator for 5 hours, 23 nL of compounds dissolved in DMSO, positive controls or DMSO only was transferred to the assay plate by a pin tool. The plates were incubated at 37 C for 16 hours. After 1 uL of LiveBLAzerTM B/G FRET substrate was added using a Flying Reagent Dispenser, the plates were incubated at room temperature for 2 hours, and fluorescence intensity was measured by an Envision plate reader.
`CC(=O)Nc1ccccc1O`: the Potency entry is “inactive”.

For `COC(=O)Cc1cccc2ccccc12`, the Potency entry was “inactive”.

Regarding `CNc1ccccc1`, the Potency result was “inactive”.

Turning to `O=C(O)CCc1nc2ccccc2[nH]1`, the Potency result is “inactive”.

For `CCCC(=O)OCCC(C)C`, the Potency result is “inactive”.

As for `CCCCCCCCCCCCSC#N`, the Potency entry was “inactive”.

Regarding `CC(=O)S[C@H](C(=O)N[C@H]1Cc2ccccc2[C@H]2CCC[C@@H](C(=O)O)N2C1=O)C(C)C`, the Potency entry was “inactive”.

Turning to `O=C1OC(=O)C2CC=CCC12` (stereo not given), the Potency result was “inactive”.

Consider `Clc1ccccc1-c1nc(-c2ccncc2)no1`, for which the Potency entry is “inactive”.

As to `CC(C)C/C=C(\C=O)c1ccccc1`, the Potency entry was “inactive”.

Regarding `S=c1[nH][nH]c(=S)s1`, the Potency entry was “inactive”.

Consider `Cc1ccc2c(Cl)cc(Cl)c(O)c2n1`, for which the Potency is 2.37 µM (active).

Regarding `OCC(O)c1ccccc1` (stereo not given), the Potency entry was “inactive”.

`CC1=C(C)C(=O)C(C(CCCCCC(=O)O)c2ccccc2)=C(C)C1=O` (stereo not given): the Potency entry is “inactive”.

On to `CC(C)Oc1ccccc1O`, for which the Potency entry was “inactive”.

For `O=C(OCCCCCOC(=O)c1ccccc1)c1ccccc1`, the Potency entry was “inactive”.

With `CC(C)(O)C(=O)O`, the Potency result is “inactive”.

As to `Cc1c(N=C=O)cccc1N=C=O`, the Potency result was “inactive”.

As for `Nc1nc(Cl)nc2c1ncn2[C@H]1C[C@H](O)[C@@H](CO)O1`, the Potency is 841 nM (active) and 341 nM (active).

On to `CCCCCCCCCCCCCCCCC(=O)O`, for which the Potency entry was “inactive”.

As for `O=C(O)c1ccccc1[N+](=O)[O-]`, the Potency result was “inactive”.

On to `Nc1ccc(-c2ccc(F)cc2)cc1`, for which the Potency entry was “inactive”.

Turning to `FC1(F)C(F)(F)C(F)(F)C2(F)C(F)(C1(F)F)C(F)(F)C(F)(F)C1(F)C(F)(F)C(F)(F)C(F)(F)C(F)(F)C12F` (stereo not given), the Potency entry is “inactive”.

With `O=S(=O)(O)c1cc(Cl)c(Cl)cc1Cl`, the Potency result was “inactive”.

With `Cc1c(Cl)cccc1[N+](=O)[O-]`, the Potency entry is “inactive”.

In the case of `CCC(CC)C(=O)O`, the Potency result is “inactive”.

With `CCN(CCCCOC(=O)c1ccc(OC)c(OC)c1)C(C)Cc1ccc(OC)cc1` (stereo not given), the Potency entry was “inactive”.

For the molecule `CCc1ccc2c(c1)C(=O)c1ccccc1C2=O`, the Potency result was “inactive”.

For `CCCOC(C)=O`, the Potency entry was “inactive”.

Take `O=C(O)c1cc(C(=O)O)c(C(=O)O)cc1C(=O)O`: the Potency entry was “inactive”.

Regarding `O=C1c2ccccc2C(=O)C1c1ccc2cc(S(=O)(=O)O)cc(S(=O)(=O)O)c2n1`, the Potency result is “inactive”.

For the molecule `Nc1cccc2c(=O)[nH][nH]c(=O)c12`, the Potency result is “inactive”.

Regarding `CC1(C)CC(=O)CC(C)(C)N1`, the Potency entry was “inactive”.

For `O=C(O)c1ccc2cc(O)ccc2c1`, the Potency result was “inactive”.

On to `CCCC1CCCC(=O)O1` (stereo not given), for which the Potency result is “inactive”.

Regarding `O=C(Nc1ccc2c(c1)Cc1ccccc1-2)C(F)(F)F`, the Potency result is “inactive”.

For `CCOc1ccccc1O`, the Potency entry was “inactive”.

For `C[C@H]1C[C@H]2[C@@H]3CCC4=CC(=O)C=C[C@]4(C)[C@@]3(F)[C@@H](O)C[C@]2(C)[C@@]1(O)C(=O)COP(=O)(O)O`, the Potency result is “inactive”.

Consider `C[C@]12CCC(=O)C=C1[C@@H]1C[C@@H]1[C@H]1[C@@H]3[C@@H]4C[C@@H]4[C@@]4(CCC(=O)O4)[C@@]3(C)CC[C@@H]12`, for which the Potency result is “inactive”.

For the molecule `CCC(=O)O[C@@H]1C[C@H]2CC[C@]1(C)C2(C)C`, the Potency entry is “inactive”.
